Assay results: PubChem BioAssay (NCI)
The panel holds about 83,000 compounds, 20% with a hit somewhere; the sample as a whole holds those more often.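 Results are percent growth after 48 hours of single-concentration exposure. 100 means growth as in untreated cells, lower positive values show inhibition; negative values down to -100 show cell death.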 Unmarked numbers belong to inactive results. Calls of active or inactive are those of the source. Rule for the calls: active = growth percent below 10; inactive = the rest.

What was measured:
Assay in all cases: NCI-60 one-dose screen, 48 h (100 = growth as untreated, 0 = no growth, -100 = all killed)
Details in all cases: 10 µM unless noted
[1] = test system: NCI-H23 lung
[2] = test system: NCI-H226 lung
[3] = test system: NCI-H322M lung
[4] = test system: HOP-62 NSCLC
[5] = test system: NCI-H522 lung
[6] = test system: A549/ATCC NSCLC
[7] = test system: 786-0 renal
[8] = test system: COLO 205 colon
[9] = test system: DU-145 prostate
[10] = test system: K-562 leukemia
[11] = test system: MALME-3M melanoma
[12] = test system: MDA-MB-231 breast
[13] = test system: RXF 393 renal
[14] = test system: SF-268 CNS
[15] = test system: SF-295 CNS
[16] = test system: SF-539 CNS
[17] = test system: UACC-257 melanoma
[18] = test system: M14 melanoma
[19] = test system: HOP-92 NSCLC
[20] = test system: NCI-H460 lung

Row | Compound | growth [1] | growth [2] | growth [3] | growth [4] [%] | growth [5] | growth [6] [%] | growth [7] | growth [8] | growth [9] | growth [10] | growth [11] | growth [12] | growth [13] | growth [14] | growth [15] | growth [16] | growth [17] [%] | growth [18] | growth [19] | growth [20]
1 | COc1cc(/C=C/c2cc(/C=C/c3ccc(O)c(OC)c3)n(C(=O)c3ccccc3Br)n2)ccc1O | 17.7% | 38.5% | 39.5% | 43.5 | 4.2% (active) | 41.7 | 9.91% (active) | 23.9% | 28.9% | 3.62% (active) | 23.4% | 39.7% | -3.83% (active) | 28% | -29.7% (active) | 4.02% (active) | 87.1 | 5.42% (active) |  | 
2 | CC(C)CCSc1nc(-c2ccc(F)cc2)c(C#N)c(N2CCCCC2)n1 | 90.6% | 88.8% | 94.5% | 102 | 78.8% | 83.3 | 98.5% | 103% | 97% | 78.8% | 93.9% | 88% | 94.3% | 97.3% | 103% | 107% | 84.7 | 99.2% |  | 
3 | COc1cc(-c2nc(-c3ccc(-c4nc5ccc(F)cc5[nH]4)cc3)no2)cc(OC)c1OC | 30.4% | 29.2% | 90.7% | 26.5 | 18.2% | 42.8 | 46.4% | 60.4% | 68.5% |  | 46% | 9.59% (active) | -3.77% (active) | 35.8% | 22.5% | 33.9% | 80.1 | 43.6% |  | 
4 | CCN(C(=O)CCl)C(C)(C)C(SSSC(c1ccc(Cl)cc1)C(C)(C)N(CC)C(=O)CCl)c1ccc(Cl)cc1 (configuration not stated) | 93.6% | 104% | 87.7% | 86.6 |  |  | 79.7% | 56.8% | 85.5% | 0.579% (active) | 28.9% | 73.7% | 48.6% | 91.1% | 89.5% | 87.7% |  | -15.9% (active) | 47% | 
5 | COc1cc2c(=O)n(CCCN(C)C)c3c4cc[nH]c4ncc3c2cc1OC | 41.4% | 37.1% | 42.6% | 11.8 | 0.675% (active) | 44.1 | 33.7% | 13.2% | 30.8% | 54.3% | 62.4% | 50.8% | 23.1% | 28.3% | 29.2% | 73.3% | 87.9 | 40.5% |  | 
6 | COc1ccc(C(=O)N2N=C(c3ccc(F)cc3)CC2c2cn(-c3ccccc3)nc2-c2ccccc2)cc1 (configuration not stated) | 51% | 91.2% | 80% | 40.5 |  | 41.1 | 69.6% | 57% | 57.5% | 40.3% | 73.7% | 60.2% | 73.7% | 70.1% | 65.1% | 85.7% | 78.6 | 55% |  | 
7 | CC(C)CCSc1nc(-c2ccc(F)cc2)c(C#N)c(N2CCN(C)CC2)n1 | 91.5% | 96.8% | 87.8% | 85.2 | 59% | 65 | 65.6% | 84.6% | 94.4% | 62.7% | 97.4% | 53.3% | 78.8% | 83% | 101% | 93.1% | 64.1 | 94.7% |  | 
8 | COc1ccc(/C(C)=N/NC(=O)c2ccc(S(C)(=O)=O)cc2)cc1OC | 104% | 95.5% | 96.5% | 85.5 | 104% | 96.5 | 94.2% | 95.3% | 95.7% | 69.5% | 98.1% | 103% | 114% | 102% | 98.3% | 99.1% | 96.3 | 97.4% |  | 
9 | N#Cc1ccc(-c2ccc(-c3cccs3)o2)cc1F | 76.9% | 81.8% | 83.3% | 35.7 |  |  | 67.2% | 86.2% | 88.1% | 83.7% | 86.6% | 82.2% | 77.2% | 70.7% | 75.5% | 78.1% |  | 87.7% | 50.5% | 
10 | O=C(NO)c1ccc(CNc2cccc3nc(C4CC4)n(-c4ccccc4)c(=O)c23)cc1 | -48.4% (active) | 44.4% | 37.7% | 21.5 | 19.2% | 15.3 | 24.8% | 8.11% (active) | 3.14% (active) | 11.2% | 36.7% | 26.4% | -18.7% (active) | 7.14% (active) | 12.9% | 9.38% (active) | 37.6 | 18.4% |  | 
11 | N=C(N)c1ccc(-c2ccc(-c3cccs3)s2)cc1F | -62.8% (active) | -65.6% (active) | -92.4% (active) |  |  |  | -86% (active) | -87.1% (active) | -77.4% (active) | -6.25% (active) | -73.4% (active) | -74.1% (active) | -92.6% (active) | -77.1% (active) | -71.2% (active) | -93.9% (active) |  | -78.3% (active) | -62% (active) | -57.4% (active)
12 | CCCCOc1nc2ccccc2cc1/C=C/c1cc(/C=C/c2cc3ccccc3nc2OCCCC)n(-c2ccccc2)n1 | 103% | 95.5% | 94.9% | 91.2 | 85.8% | 102 | 107% | 99.6% | 113% | 99% | 104% | 103% | 106% | 107% | 114% | 110% | 96.4 | 99.7% |  | 
13 | C=CCN(CC#N)CC=C | 106% | 95.5% | 106% | 98.5 | 97.7% | 101 | 107% | 113% | 112% | 102% | 109% | 111% | 112% | 114% | 108% | 102% | 99.5 | 102% |  | 
14 | CCCNCCC(C)=O | 95.1% | 108% | 119% |  | 99.6% | 95.6 | 110% |  | 122% | 98.5% | 121% | 113% | 127% | 115% | 97.1% | 114% | 91.7 | 105% |  | 103%
15 | Cn1cnc([N+](=O)[O-])c1S(=O)(=O)Oc1ccccc1 | 101% | 91.6% | 109% |  | -75.7% (active) | 106 | 95.2% | -16.9% (active) | 70.4% | 31.8% | -60.9% (active) | 99.4% | 74.1% | 101% | 110% | 93.8% | 90.9 | 53.1% |  | 105%
16 | COc1cc(NCC(O)CN(CC(C)C)CC(C)C)c2ncccc2c1 (configuration not stated) | 82% | 74.9% | 95.6% |  | 55.9% | 91.6 | 85% | 81% | 113% | 59.6% | 89.6% | 85.5% | 51.5% | 98.5% | 91.9% | 102% | 77.2 | 87.7% |  | 95.4%
17 | c1ccc(-c2nnn(-c3ccccc3)n2)cc1 | 105% | 91.4% | 100% |  | 89.7% | 99.7 | 104% | 117% | 127% | 89.1% | 115% | 84.6% | 102% | 109% | 106% | 105% | 103 | 109% |  | 114%
